# From PubChem BioAssay AID1159580 (chemical genetic matrix, 2015)
# In all, about 5,500 compounds went through this assay and about 2,000 (36%) were called active. Roughly 18% stayed inconclusive and do not appear here. The list shows a part of the results. Unmarked numbers belong to inactive results. Rule as the data show it: active = normalized growth mostly below about 0.91 (no sharp cut-off); inconclusive = no clear call, values can overlap the other calls; inactive = mostly above about 0.92.
# Assay: chemical genetic growth profiling, strain panel (AID 1159580);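 also: tested at 20 µM; growth read once vehicle control cultures reached saturation at 30 °C; 1 = growth at the plate median or of vehicle wells; lower values mean less growth of the strain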
# Conditions: growth OD
# [1] = S. cerevisiae deletion strains, locus YAL013W, strain DEP1, active compounds read low
# [2] = S. cerevisiae deletion strains, locus YBR229C, strain ROT2, active compounds read low
# [3] = S. cerevisiae deletion strains, locus YDL101C, strain DUN1, active compounds read low
# [4] = S. cerevisiae deletion strains, locus YDR150W, strain NUM1, active compounds read low
# [5] = S. cerevisiae deletion strains, locus YEL061C, strain CIN8, active compounds read low
# [6] = S. cerevisiae deletion strains, locus YGR078C, strain PAC10, active compounds read low
# [7] = S. cerevisiae deletion strains, locus YHR030C, strain SLT2, active compounds read low
# [8] = S. cerevisiae deletion strains, locus YHR087W, strain rtc3, active compounds read low
# [9] = S. cerevisiae deletion strains, locus YJR043C, strain POL32, active compounds read low
# [10] = S. cerevisiae deletion strains, locus YJR075W, strain HOC1, active compounds read low
# [11] = S. cerevisiae deletion strains, locus YKL190W, strain CNB1, active compounds read low
# [12] = S. cerevisiae deletion strains, locus YLR039C, strain RIC1, active compounds read low
# [13] = S. cerevisiae deletion strains, locus YLR058C, strain SHM2 (second series), active compounds read low
# [14] = S. cerevisiae deletion strains, locus YLR085C, strain ARP6, active compounds read low
# [15] = S. cerevisiae deletion strains, locus YLR262C, strain YPT6, active compounds read low
# [16] = S. cerevisiae deletion strains, locus YML094W, strain GIM5, active compounds read low
# [17] = S. cerevisiae deletion strains, locus YMR219W, strain ESC1, active compounds read low
# [18] = S. cerevisiae deletion strains, locus YMR263W, strain SAP30, active compounds read low
# [19] = S. cerevisiae deletion strains, locus YNL128W, strain TEP1, active compounds read low
# [20] = S. cerevisiae deletion strains, locus YNL153C, strain GIM3, active compounds read low
# [21] = S. cerevisiae deletion strains, locus YNL298W, strain CLA4 (second series), active compounds read low
# [22] = S. cerevisiae deletion strains, locus YNL322C, strain KRE1, active compounds read low
# [23] = S. cerevisiae deletion strains, locus YNR030W, strain Alg12, active compounds read low
# [24] = S. cerevisiae deletion strains, locus YPL055C, strain LGE1, active compounds read low
# [25] = S. cerevisiae deletion strains, locus YPL241C, strain CIN2, active compounds read low
# [26] = S. cerevisiae deletion strains, locus YPR135W, strain CTF4, active compounds read low
smiles,measurement,setting,value
CC(C)c1ccc(NC(=S)NC(=O)c2ccc(C(F)(F)F)cc2)cc1,normalized growth,[1],1
same,normalized growth,[2],1.02
same,normalized growth,"S. cerevisiae deletion strains, locus YCL061C, strain MRC1, active compounds read low",1.01
same,normalized growth,[3],1.01
same,normalized growth,[4],1
same,normalized growth,[5],1.02
same,normalized growth,[6],1.02
same,normalized growth,"S. cerevisiae deletion strains, locus YGR229C, strain SMI1, active compounds read low",1.02
same,normalized growth,[7],1.1
same,normalized growth,[8],1.02
same,normalized growth,[9],1.01
same,normalized growth,[10],1
same,normalized growth,[11],1.02
same,normalized growth,[12],1.09
same,normalized growth,[13],1.02
same,normalized growth,[14],1.23 [resistant] (active)
same,normalized growth,[15],1.07
same,normalized growth,[16],1.02
same,normalized growth,[17],1.01
same,normalized growth,[18],1
same,normalized growth,"S. cerevisiae deletion strains, locus YMR307W, strain GAS1, active compounds read low",1.3
same,normalized growth,[19],1.02
same,normalized growth,[20],0.989
same,normalized growth,[21],1.06
same,normalized growth,[22],1.01
same,normalized growth,[23],1.01
same,normalized growth,[24],0.997
same,normalized growth,[25],1.13
same,normalized growth,[26],1.09
O=C(NC(=S)NCc1ccncc1)c1ccccc1,normalized growth,[1],1.02
same,normalized growth,[2],1.01
same,normalized growth,[3],1.01
same,normalized growth,[4],0.983
same,normalized growth,[5],1
same,normalized growth,[6],1.01
same,normalized growth,[7],1.05
same,normalized growth,[8],1
same,normalized growth,"S. cerevisiae deletion strains, locus YJL187C, strain SWE1, active compounds read low",0.973
same,normalized growth,[9],0.997
same,normalized growth,[10],1.03
same,normalized growth,[11],1.01
same,normalized growth,[12],0.928
same,normalized growth,[13],1
same,normalized growth,[14],0.969
same,normalized growth,[15],0.978
same,normalized growth,[16],1.01
same,normalized growth,[17],1
same,normalized growth,[18],1
same,normalized growth,[19],1.01
same,normalized growth,[20],1
same,normalized growth,[21],1.04
same,normalized growth,[22],1
same,normalized growth,[23],1.02
same,normalized growth,[24],1
same,normalized growth,[25],1.02
same,normalized growth,[26],0.929
same,normalized growth,"S. cerevisiae strains, strain wild type, active compounds read low",1.01
